From the supplement of paper PMC4840960

Tests used:
[1] = system: E18 rat cortical neuron-glia co-culture; test: fiber score / MBP score (myelination specific beyond OL differentiation) (ratio); higher = more myelination-specific MBP alignment; settings: treatment time: 8 days (DIV5-DIV13)
Summary of the method: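 Papain-dissociated primary E18 rat cortical co-cultures, plated at 20,000 cells/well on poly-d-lysine/laminin 96-well plates, were exposed to library compounds at 1 or 5 µM in myelination medium between DIV5 and DIV13. Following fixation in 4 % paraformaldehyde, cultures were stained for MBP, Olig2 and DAPI, and four 10X fields per well were analysed in duplicate wells. Values are the ratio of fiber score (continuous MBP fiber length per Olig2+ nucleus) to MBP score (thresholded MBP area × intensity per Olig2+ nucleus).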

[2] = system: E18 rat cortical neuron-glia co-culture; test: myelination (MBP fiber length per Olig2+ nucleus), % of 1 µM DAPT response (DMSO = 0) (% of DAPT); higher = more myelination, active = 50 or more; settings: treatment time: 8 days (DIV5-DIV13)
Summary of the method: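 Myelination, expressed as continuous straight MBP fiber length per Olig2+ nucleus, was normalised to 0.1 % DMSO as 0 and a 1 µM positive control as 100. The cultures were primary E18 rat cortical co-cultures dissociated with papain and plated at 20,000 cells/well on poly-d-lysine/laminin-coated 96-well plates. They received library compounds at 1 or 5 µM in myelination medium between DIV5 and DIV13. Analysis covered four 10X fields per well in duplicate wells after 4 % paraformaldehyde fixation and immunostaining for MBP and Olig2 with DAPI.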

Row | Compound | fiber score / MBP score ([1]; 1 µM) | fiber score / MBP score ([1]; 5 µM) | myelination ([2]; 1 µM) | myelination ([2]; 5 µM)
1 | CC(C)C[C@H](NC(=O)[C@@H](O)[C@H](N)Cc1ccccc1)C(=O)O [Ubenimex] | 0.92 | 1.09 | -7.81 (inactive) | 1.09 (inactive)
2 | CCC1(c2ccccc2)C(=O)NCNC1=O [Primidone] | 0.952 | 1.03 | 3.26 (inactive) | -3.74 (inactive)
3 | C[C@H]1[C@H](OC(=O)CCC(=O)O)O[C@@H]2O[C@@]3(C)CC[C@H]4[C@H](C)CC[C@@H]1[C@@]24OO3 [Artesunate] | 0.652 | 1.2 | -34.4 (inactive) | 189
4 | CCCCNc1cc(C(=O)O)cc(S(N)(=O)=O)c1Oc1ccccc1 [Bumetanide] | 0.846 | 0.859 | -8.01 (inactive) | -11.3 (inactive)
5 | Cc1cc2c(s1)Nc1ccccc1N=C2N1CCN(C)CC1 [Olanzapine] | 1.2 | 0.751 | -0.209 (inactive) | -13.5 (inactive)
6 | CCC1=C[C@@H]2CN(C1)Cc1c([nH]c3ccccc13)[C@@](C(=O)OC)(c1cc3c(cc1OC)N(C)[C@H]1[C@@](O)(C(=O)OC)[C@H](OC(C)=O)[C@]4(CC)C=CCN5CC[C@]31[C@@H]54)C2 [Vinorelbine] | 0.944 | 0.453 | -6.45 (inactive) | -26.1 (inactive)
7 | CN(C)C(=O)C(CCN1CCC(O)(c2ccc(Cl)cc2)CC1)(c1ccccc1)c1ccccc1 [Loperamide] | 0.58 | 0.368 | -10.1 (inactive) | -21 (inactive)
8 | CNCC[C@@H](Oc1ccccc1C)c1ccccc1 [Atomoxetine] | 0.774 | 0.721 | -18.6 (inactive) | -17.2 (inactive)
